# Laboratory results taken from PubChem BioAssay (Tox21).
# Where “and” joins values, the source holds several entries; their conditions need not be identical. Equal entries are not always repeated. Results filed as inconclusive are left out. A call without a number means that no potency is given here. Calls of active or inactive are those of the source. Unless noted, the call rests on the fitted dose curve; in most records, active means well fitted curve in the direction sought with a large enough effect in the repeat runs; inconclusive means weak or mixed curves; inactive means no such curve, though single readings can be large; an effect the other way counts as inactive or inconclusive.
# Experiments:
# [1] = qHTS assay to identify small molecule antagonists of the glucocorticoid receptor (GR) signaling pathway - cell viability counter screen (AID 720693); further: nearly all actives have a fitted effect of over 55% in size
# [2] = qHTS assay for identifying genotoxic compounds that show differential cytotoxicity against isogenic chicken DT40 cell lines with known DNA damage response pathways - wild type cell line (AID 743012); further: nearly all actives have a fitted effect of over 60% in size; further: potency means the concentration at half of the fitted maximal effect
# Outline: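 Viability of DNA repair-proficient chicken DT40 cells was assessed by CellTiter-Glo luminescence following 40 h compound exposure at 37 C/5% CO2.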
# [3] = qHTS assay for identifying genotoxic compounds that show differential cytotoxicity against isogenic chicken DT40 cell lines with known DNA damage response pathways - Rev3 mutant cell line (AID 743014); further: nearly all actives have a fitted effect of over 55% in size; further: potency means the concentration at half of the fitted maximal effect
# [4] = qHTS assay for identifying genotoxic compounds that show differential cytotoxicity against isogenic chicken DT40 cell lines with known DNA damage response pathways - Rad54/Ku70 mutant cell line (AID 743015); further: nearly all actives have a fitted effect of over 60% in size; further: potency means the concentration at half of the fitted maximal effect
# [5] = qHTS assay to identify small molecule antagonists of the androgen receptor (AR) signaling pathway using the MDA cell line - cell viability counter screen (AID 743041; further: nearly all actives have a fitted effect of over 45% in size; further: potency means the concentration at half of the fitted maximal effect)
# Outline: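 qHTS viability read-out; MDA-kb2 AR-luc; R1881-stimulated; 16 h exposure at 37C, 0% CO2; CellTiter-Fluor, 30 min; fluorescence intensity.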
# [6] = qHTS assay to identify small molecule antagonists of the thyroid receptor (TR) signaling pathway - cell viability counter screen (AID 743064); further: nearly all actives have a fitted effect of over 50% in size; further: potency means the concentration at half of the fitted maximal effect
# Outline: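 GH3.TRE-Luc cells, 4 h pre-plating; cpd + T3 1 nM final; 37 °C 23.5 h; CellTiter-Fluor 30 min; fluorescence read.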
# [7] = qHTS assay to identify small molecule antagonists of the androgen receptor (AR) signaling pathway - cell viability counter screen (AID 743033; further: nearly all actives have a fitted effect of over 45% in size)
# [8] = target: Androgen receptor (Homo sapiens) (UniProt P10275); assay: qHTS assay to identify small molecule agonists of the androgen receptor (AR) signaling pathway using the MDA cell line (AID 743040; further: nearly all actives have a fitted effect of over 20% in size)
# Outline: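 Agonist activity is measured as luciferase luminescence in human MDA-kb2 cells whose MMTV reporter responds to both AR and GR. Compounds in DMSO incubate 16 h at 37C, 0% CO2, and ONE-Glo is read after 30 min.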
# [9] = target: Androgen receptor (Homo sapiens) (UniProt P10275); assay: qHTS assay to identify small molecule antagonists of the androgen receptor (AR) signaling pathway using the MDA cell line (AID 743042; further: nearly all actives have a fitted effect of over 55% in size)
# Outline: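 MDA-kb2 cells (human breast carcinoma, stably carrying an MMTV-luciferase reporter responsive to AR and GR) were plated at 3,000 cells/well and preincubated 5 hr at 37C, then given compound plus R1881 agonist for 16 h. ONE-Glo luminescence was read.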
# [10] = target: Androgen receptor (Homo sapiens) (UniProt P10275); assay: qHTS assay to identify small molecule antagonists of the androgen receptor (AR) signaling pathway (AID 743035; active means well fitted inhibition curve with a large enough effect in the signal ratio in the repeat runs, not every such curve was filed as active; the % refers to the signal ratio)
# Outline: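 Reporter HEK293 cells were exposed to compounds and R1881 overnight (16 h, 37C); beta-lactamase activity was then quantified by FRET fluorescence.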
# Sequence of Androgen receptor (Homo sapiens) (P10275 whole entry, looked up): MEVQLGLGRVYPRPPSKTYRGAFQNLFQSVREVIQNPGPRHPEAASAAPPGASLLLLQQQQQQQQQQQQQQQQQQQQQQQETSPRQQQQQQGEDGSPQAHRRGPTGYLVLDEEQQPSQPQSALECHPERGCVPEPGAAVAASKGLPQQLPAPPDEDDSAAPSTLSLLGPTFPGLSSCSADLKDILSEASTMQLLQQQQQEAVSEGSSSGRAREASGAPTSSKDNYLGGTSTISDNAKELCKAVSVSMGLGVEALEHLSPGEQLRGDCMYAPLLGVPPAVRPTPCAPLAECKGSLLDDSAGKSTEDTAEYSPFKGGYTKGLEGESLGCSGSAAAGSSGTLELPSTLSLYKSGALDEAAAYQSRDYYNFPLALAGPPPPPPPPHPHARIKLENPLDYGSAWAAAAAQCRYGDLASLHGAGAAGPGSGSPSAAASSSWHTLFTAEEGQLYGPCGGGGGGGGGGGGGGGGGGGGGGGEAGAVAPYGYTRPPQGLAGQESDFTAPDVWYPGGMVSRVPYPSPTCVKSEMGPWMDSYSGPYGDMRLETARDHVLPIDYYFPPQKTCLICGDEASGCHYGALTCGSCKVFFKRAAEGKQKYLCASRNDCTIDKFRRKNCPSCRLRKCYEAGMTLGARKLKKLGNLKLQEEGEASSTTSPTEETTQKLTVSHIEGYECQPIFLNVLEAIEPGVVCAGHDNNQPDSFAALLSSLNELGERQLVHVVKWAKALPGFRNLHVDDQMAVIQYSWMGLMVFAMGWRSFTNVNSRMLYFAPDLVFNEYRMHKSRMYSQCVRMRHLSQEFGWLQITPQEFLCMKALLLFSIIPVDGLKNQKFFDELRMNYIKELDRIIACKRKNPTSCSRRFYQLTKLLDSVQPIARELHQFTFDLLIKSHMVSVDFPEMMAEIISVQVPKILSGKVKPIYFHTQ
SMILES,Potency [1],Potency [2],Potency [3],Potency [4],Potency [5],Potency [6],Potency [7],Potency [8],Potency [9],Potency [10]
CCN(CC)c1ccc2c(-c3ccccc3C(=O)O)c3ccc(=[N+](CC)CC)cc-3oc2c1,inactive,12.2 µM (active),8.63 µM (active),8.63 µM (active),24.3 µM (active),5.45 µM (active),–,–,–,–
CC(C)(C)Cl,inactive,inactive,inactive,inactive,inactive,inactive,inactive,–,–,–
C[C@H]1C[C@H]2[C@@H]3CCC4=CC(=O)C=C[C@]4(C)[C@@]3(Cl)[C@@H](O)C[C@]2(C)[C@@]1(O)C(=O)CO,inactive,inactive,inactive,inactive,inactive,inactive,inactive,–,–,–
C[C@@H]1C[C@H]2O[C@@]3(O[C@@H]2C(C)(C)O)[C@H](O)[C@@]2(C)[C@@H]4CC[C@H]5C(C)(C)[C@@H](O[C@@H]6OC[C@@H](O)[C@H](O)[C@H]6O)CC[C@@]56C[C@@]46CC[C@]2(C)[C@@H]13,inactive,inactive,inactive,–,inactive,inactive,inactive,inactive,inactive,–
CCCNCC(O)COc1ccccc1C(=O)CCc1ccccc1 (stereo not given),inactive,6.68 µM (active),11.9 µM (active),11.9 µM (active),inactive,29.8 µM (active),–,–,–,–
O=C1CCC(=O)O1,inactive,inactive,inactive,inactive,inactive,inactive,inactive,–,–,–
O=C(OCCCCCCOC(=O)c1ccccc1)c1ccccc1,inactive,61.1 µM (active),61.1 µM (active),54.5 µM (active),inactive,–,–,–,–,–
COC(C)(C)CCO,inactive,inactive,inactive,inactive,inactive,inactive,inactive,–,–,–
C#Cc1cccc(Nc2ncnc3cc(OCCOC)c(OCCOC)cc23)c1,inactive,11.9 µM (active),21.1 µM (active),13.3 µM (active),inactive,inactive,inactive,–,–,–
Nc1cccc(S(=O)(=O)c2cccc(N)c2)c1,inactive,61.1 µM (active),–,61.1 µM (active),inactive,inactive,inactive,–,–,–
Cc1cccc(C)c1NC(=O)CN(CC(=O)O)CC(=O)O,inactive,inactive,inactive,–,inactive,–,inactive,–,–,–
CNC(=O)CN(CCN(CCN(CC(=O)[O-])CC(=O)NC)CC(=O)[O-])CC(=O)[O-].O.[Gd+3],inactive,inactive,–,inactive,inactive,–,inactive,–,–,–
CCOC(=O)NCCOc1ccc(Oc2ccccc2)cc1,inactive,61.1 µM (active),–,61.1 µM (active),–,–,–,–,–,–
COc1ccc(C(=O)Nc2nc3ccccc3c(NCc3ccccc3)c2C#N)cc1,inactive,27.3 µM (active),–,15.4 µM (active),inactive,inactive,inactive,–,–,–
COc1ccc(C(=O)N2CCN(CC(=O)N3CCOCC3)CC2)cc1,inactive,inactive,–,inactive,inactive,inactive,inactive,–,–,–
CO[C@@H]1[C@H](OC(=O)/C=C/C=C/C=C/C=C/C(=O)O)CC[C@]2(CO2)[C@H]1[C@@]1(C)O[C@@H]1CC=C(C)C,inactive,1.9 nM (active) and 12.2 nM (active),–,2.7 nM (active) and 10.9 nM (active),inactive,inactive,inactive,–,–,–
O=CC1CC=CCC1 (stereo not given),inactive,inactive,–,inactive,inactive,–,inactive,inactive,inactive,inactive
